{
  "source": "PubChem BioAssay AID493169",
  "about": "(National Center for Advancing Translational Sciences (NCATS), 2011)",
  "note": "Inconclusive results are not listed. A call without a number means that no potency is given here. The source made the active and inactive calls. Calls come from the whole dose curve; as a rule, active = well fitted inhibition curve with a large enough effect; inconclusive = small, poorly fitted or top-dose-only effect; inactive = flat fitted curve, though single readings scatter. Potency is the fitted concentration of half-maximal effect.",
  "data": [
    {"experiment": "CHOP2 Reporter Counterscreen Assay for Inhibitors of Ubiquitin-specific Protease USP2a;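 note: activated enterokinase alone at 50 pM in a cell-free format rather than USP2a or CHOP2; nearly all actives have a fitted effect of over 55% in size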", "settings": "purified enterokinase, fluorogenic substrate, 485/531 nm; series mostly up to 38.3 µM", "from_the_text": "NIH Molecular Libraries Probe Centers Network [MLPCN] NIH Chemical Genomics Center [NCGC] MLPCN Grant: XO1-MH079852-01 PI Name: Nicholson, Ben. Progenra Inc, Malvern, PA NCGC Assay Overview: Homeostasis of cellular proteins is maintained through a combination of synthesis and degradation. The pathway that accounts for the majority of protein degradation is the ubiquitin-proteasomal pathway. Ubiquitin (Ub) is highly conserved in all cells and the generation of a multi-Ub chain typically targets proteins for degradation by the proteasome. However, ubiquitination is highly reversible and dynamic. Deubiquitination, the reverse process, is catalyzed through the action of enzymes referred to as isopeptidases or deubiquitinating enzymes (DUBs). This group of enzymes is collectively responsible for maintaining adequate pools of free ubiquitin and regulating the ubiquitination status of cellular proteins. The class of DUBs referred to as the ubiquitin-specific proteases (USP) family functions endoproteolytically to cleave Ub chains from a wide range of protein substrates. USP2a deubiquitinates fatty acid synthase (FASN) which has recently been identified as an emerging oncology target. To identify inhibitors of USP2a a cell-free assay was employed. This assay is a counterscreen against the reporter enzyme used to measure USP2a activity in the primary qHTS assay. The reporter enzyme is a protease (enterokinase, EK; EC 3.4.21.9), which is activated when a Ub sequence is cleaved by USP2a. The counterscreen assay is performed in the same buffer and conditions as the primary USP2a coupled assay but uses fully activated EK alone. The assay gives a fluorescent read-out at excitation/emission wavelengths of 485/531. The assay was provided by Progenra, Inc. and has been licensed for sale by LifeSensors, Inc.\nNCGC Assay Protocol: The assay buffer, prepared fresh at the day of the assay, contains 20mM Tris-HCl pH 8.0, 2mM CaCl2, 2mM beta-Mercaptoethanol, 0.05% CHAPS. 3uL of 100 pM EK (50 pM final) was dispensed into a medium-binding black solid Kalypsys 1,536 well plate using the Kalypsys dispenser. The assay plate was then pinned with 23nL compounds in DMSO with the Kalypsys pintool in columns 5-48 (0.3% final DMSO concentration). The negative control was buffer/DMSO only in column 3. The assay plate is incubated at RT for 30min. Subsequently, 3uL of reporter substrate (25nM final) were dispensed into the plate using the Kalypsys dispenser. Plates were read after 10 min at RT on a ViewLux (Perkin Elmer) plate reader using the following wavelengths: Ex 485nm /Em 531nm. Data were normalized to the AC100 inhibition (buffer alone). Concentration-response curves were fitted to the normalized data and the concentration-response curves were then classified based on curve quality (r2), response magnitude and degree of measured activity. The time zero reading was used to flag fluorescence artifacts.", "values": [
      {"compound": "COc1ccc(CCN2CC(C#N)=C3c4cc(OC)c(OC)cc4CCN3C2)cc1OC", "Potency": "inactive"},
      {"compound": "CC(/C=N/NC(=O)c1cc(-c2cccs2)[nH]n1)=C\\c1ccccc1", "Potency": "inactive"},
      {"compound": "O=C(CSc1nc(N2CCCCC2)nc(N2CCCCC2)n1)N1CCN(c2ccccc2)CC1", "Potency": "inactive"},
      {"compound": "Cc1c(C(=O)Nc2ccc3c4c(cccc24)CC3)cccc1[N+](=O)[O-]", "Potency": "inactive"},
      {"compound": "CCOC(=O)c1[nH]c2ccc(OC)cc2c1NC(=O)CCN1CCC(C)CC1", "Potency": "inactive"},
      {"compound": "COc1ccc(N(C(=O)C(C)C)S(=O)(=O)c2ccc(Cl)cc2)cc1", "Potency": "inactive"},
      {"compound": "COc1ccc(-c2[nH]ncc2/C=C(/C#N)C(=O)NC2CCCCC2)cc1", "Potency": "inactive"},
      {"compound": "O=C(O)C(Cc1ccccc1)N1C(=O)/C(=C/C=C/c2ccco2)SC1=S", "note": "(stereo not given)", "Potency": "2.51 µM (active)"},
      {"compound": "CN1CCN(CCCCOc2ccc(F)cc2)CC1", "Potency": "inactive"},
      {"compound": "COc1ccc(C(=O)OCC(=O)c2c[nH]c3ccccc23)c(OC)c1", "Potency": "inactive"},
      {"compound": "COC(=O)c1[nH]c(=O)c2ccccc2c1OCc1ccccc1", "Potency": "inactive"},
      {"compound": "Cc1nn(CC(=O)Nc2cccc(S(N)(=O)=O)c2)c(C)c1[N+](=O)[O-]", "Potency": "inactive"},
      {"compound": "O=C1Nc2ccccc2SC(c2ccccc2)C1O", "note": "(stereo not given)", "Potency": "7.94 µM (active)"},
      {"compound": "O=C(NCCc1ccccc1)c1ccc2nc(-c3ccco3)c(-c3ccco3)nc2c1", "Potency": "5.01 µM (active)"},
      {"compound": "Cc1ccc(C)n1-c1cc(S(=O)(=O)N2CCOCC2)ccc1N1CCCC1", "Potency": "inactive"},
      {"compound": "Cc1ccc(NC(=O)c2cc3c(=O)oc4ccccc4c3s2)nc1", "Potency": "inactive"},
      {"compound": "O=C(Nc1ccccc1)Nc1snnc1C(=O)Nc1cccc(O)c1", "Potency": "inactive"},
      {"compound": "CCOC(=O)C1=CN(Cc2cccc(F)c2)S(=O)(=O)NC1c1ccc(Br)cc1F", "note": "(stereo not given)", "Potency": "inactive"},
      {"compound": "O=S(=O)(c1cc(Cl)ccc1Cl)N1CCNCC1", "Potency": "inactive"},
      {"compound": "NC1=NC(=O)/C(=C/c2cccc(-c3ccc(S(N)(=O)=O)cc3)c2)S1", "Potency": "inactive"},
      {"compound": "CC1(C)CC(=O)C2=C(C1)Oc1ncn(CCCO)c(=N)c1C2c1ccccc1", "note": "(stereo not given)", "Potency": "inactive"},
      {"compound": "CCOC(=O)COc1c(OC)cc(Cl)cc1C1Nc2ccccc2C(=O)N1c1ccccc1", "note": "(stereo not given)", "Potency": "inactive"},
      {"compound": "O=C(CSCCO)Nc1cccc2ccccc12", "Potency": "inactive"},
      {"compound": "CCOc1ccc(NC(=O)CSc2nnc(Cn3c(=O)sc4ccccc43)n2C)cc1", "Potency": "inactive"},
      {"compound": "COC(=O)C1CCN(C(=O)c2cc(-c3ccco3)nc3ccccc23)CC1", "Potency": "3.98 µM (active)"},
      {"compound": "O=[N+]([O-])c1cc(-c2nnc(Nc3ccccc3)c3ccccc23)ccc1N1CCOCC1", "Potency": "inactive"},
      {"compound": "Cc1ccc2[nH]c(=O)c(COC(=O)c3ccccn3)cc2c1", "Potency": "inactive"},
      {"compound": "CCn1cc(C(=O)N2CCOCC2)c(=O)c2cc(S(=O)(=O)N(C)C)ccc21", "Potency": "inactive"},
      {"compound": "C=CC[C@H](CC(=O)N(CCO)Cc1ccccc1)C(=O)N[C@H](C)COC(=O)[C@@H](CC=C)CC(=O)OC(C)(C)C", "Potency": "inactive"},
      {"compound": "NC(=O)c1ncc(C(F)(F)F)cc1Oc1cccc(F)c1", "Potency": "inactive"},
      {"compound": "Cc1nc(N(C)C)c2sc(=S)n(C)c2n1", "Potency": "inactive"},
      {"compound": "O=C(NCC(c1cccnc1)N1CCN(c2ccc(F)cc2)CC1)OCc1ccccc1", "note": "(stereo not given)", "Potency": "inactive"},
      {"compound": "CCOC(=O)N1CCC(NC(=O)c2ccc(OC)c(CN3CC(=O)N4CCCC4C3=O)c2)CC1", "note": "(stereo not given)", "Potency": "inactive"},
      {"compound": "COc1ccc(CCNC(=O)Cc2cc(=O)[nH]c(=O)[nH]2)cc1OC", "Potency": "inactive"},
      {"compound": "O=C(Nc1ccc2nc(-c3ccco3)c(-c3ccco3)nc2c1)N1CCN(c2ccccn2)CC1", "Potency": "2.82 µM (active)"},
      {"compound": "Cc1ccc(S(=O)(=O)Nc2ccccc2-c2ccccc2NS(=O)(=O)c2ccc(C)cc2)cc1", "Potency": "inactive"},
      {"compound": "O=C(CSc1ncccc1-c1nc2ccccc2[nH]1)Nc1ccc2c(c1)OCCO2", "Potency": "inactive"},
      {"compound": "O=C(O)c1cccc(S(=O)(=O)NNc2ccccc2C(F)(F)F)c1", "Potency": "inactive"},
      {"compound": "O=C(CC1Oc2ccccc2NC1=O)NCc1ccc(Cl)cc1", "note": "(stereo not given)", "Potency": "inactive"},
      {"compound": "Cc1c(NC(=O)C2CCCN2S(=O)(=O)c2ccc(Cl)cc2)c(=O)n(-c2ccccc2)n1C", "note": "(stereo not given)", "Potency": "inactive"}
    ]}
  ]
}
